Inconclusive results are not listed. Active and inactive are the calls of the source. How the source made its calls: active means hit-call score of the fitted dose curve at least 0.9, where 1 is the maximum; inconclusive means response in the unintended direction; inactive means score below 0.9.
molecular target: human Thyroid Receptor alpha (THRa1), THRA (gene 7067) (UniProt P10827); experiment: ATG_THRa1_TRANS: Attagene TRANS-FACTORIAL HepG2 Assay for human Thyroid Receptor alpha (THRa1) (AID 2283014)
Sequence (P10827 whole entry, looked up): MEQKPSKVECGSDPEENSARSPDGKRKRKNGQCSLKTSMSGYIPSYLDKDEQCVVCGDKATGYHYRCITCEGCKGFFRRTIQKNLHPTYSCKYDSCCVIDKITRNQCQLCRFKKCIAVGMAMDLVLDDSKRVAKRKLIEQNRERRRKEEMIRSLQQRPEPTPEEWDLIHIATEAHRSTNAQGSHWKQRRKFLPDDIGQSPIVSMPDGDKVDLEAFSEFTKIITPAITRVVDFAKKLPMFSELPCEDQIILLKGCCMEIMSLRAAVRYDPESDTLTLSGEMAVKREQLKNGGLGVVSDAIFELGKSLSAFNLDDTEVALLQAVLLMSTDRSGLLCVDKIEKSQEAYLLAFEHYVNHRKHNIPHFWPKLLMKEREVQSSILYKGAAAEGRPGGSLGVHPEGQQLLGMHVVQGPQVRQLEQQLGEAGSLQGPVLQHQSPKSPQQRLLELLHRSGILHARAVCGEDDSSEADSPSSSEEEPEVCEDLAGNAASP
Description: ATG_TRANS is a cell-based, multiplexed-readout assay that uses HepG2, a human liver cell line, with measurements taken at 24 hours after chemical dosing in a 24-well plate.ATG_THRa1_TRANS is one of 30 assay component(s) measured or calculated from the ATG_TRANS assay. It is designed to make measurements of mRNA induction, a form of inducible reporter, as detected with fluorescence intensity signals by Reverse transcription polymerase chain reaction (RT-PCR) and Capillary electrophoresis technology.Data from the assay component ATG_THRa1_TRANS was analyzed into 1 assay endpoint. This assay endpoint, ATG_THRa1_TRANS, was analyzed in the positive analysis fitting direction relative to DMSO as the negative control and baseline of activity. Using a type of inducible reporter, measures of mRNA for gain-of-signal activity can be used to understand the reporter gene at the transcription factor-level as they relate to the gene THRA. Furthermore, this assay endpoint can be referred to as a primary readout, because this assay has produced multiple assay endpoints where this one serves a reporter gene function. To generalize the intended target to other relatable targets, this assay endpoint is annotated to the nuclear receptor intended target family, where the subfamily is non-steroidal.
Human liver HepG2 cells are transiently transfected with multiple reporter transcription units (MRTUs) in 6-well plates using FuGene 6 reagent (Roche; 3 ml FuGene/1 mg DNA). The MRTU constructs are regulated by a cis-regulating element (promoter). […] A major difference between the CIS and TRANS system is that in CIS activities of endogenous TFs are measured, whereas the TRANS assay evaluates changes in activities of exogenous, chimeric NR-Gal4 proteins. […] At the end of 24 hour incubation, total RNA was isolated using TriZol reagent (Invitrogen). The isolated RNA is then reverse-transcribed using oligo(dT) primer and Mo-MLV reverse transcriptase (Invitrogen) with DNAse I (Ambion) treatment for 30 min. The one-tenth of the produced cDNA was amplified by PCR using Taq DNA polymerase (Invitrogen) and two reporter sequence-specific primers. The PCR products were fluorescently labeled by primer extension with 6-arboxyfluorescein (6-FAM) 5'-labeled reporter sequence-specific primer (2 min at 95 C, 20 s at 68 C and 10 min at 72 C) and these products were digested with 5U of HpaI (New England Biolabs) for 2h at 37 C. The fragments were purified using Qiaquick PCR columns (Qiagen), analyzed on an ABI 3130xL genetic analyzer (Applied Biosystems) with peak positions identified by using a set of X-rhodamine (ROX)-labeled MapMarker1000 molecular weight standards (BioVentures). The raw capillary electrophoresis data was processed using Attagraph software (Attagene).

Row | SMILES | outcome | AC50
1 | CC[N+](CC)(CC)CC | inactive | –
2 | Cc1ccc(CCl)cc1 | inactive | –
3 | CCOC(=O)CC(=O)CCl | – | 100 µM (active)
4 | Oc1cccc(-c2ccccc2)c1 | inactive | –
5 | Cc1cc(SCc2sc(-c3ccc(C(F)(F)F)c(F)c3)nc2C)ccc1OCC(=O)O | inactive | –
6 | Brc1c(Br)c(Br)c(Oc2c(Br)c(Br)c(Br)c(Br)c2Br)c(Br)c1Br | inactive | –
7 | COC(=O)Nc1cccc(OC(=O)Nc2cccc(C)c2)c1 | inactive | –
8 | CC(C)(c1ccccc1)c1cc(-n2nc3ccccc3n2)c(O)c(C(C)(C)c2ccccc2)c1 | inactive | –
9 | CC(C)[C@H](C(=O)OC(C#N)c1cccc(Oc2ccccc2)c1)c1ccc(OC(F)F)cc1 (stereo not given in full) | inactive | –
10 | C[N+](C)(C)Cc1ccccc1 | inactive | –
11 | CCOP(=S)(OCC)Oc1ccc(Cl)cc1Cl | inactive | –
12 | C=C(C)[C@@H]1CC=C(C=O)CC1 | inactive | –
13 | O=C(CCl)Nc1ccccc1 | inactive | –
14 | [Cl][Sn]([c]1ccccc1)([c]1ccccc1)[c]1ccccc1 | inactive | –
15 | O=C/C(Cl)=C(/Cl)C(=O)O | inactive | –
16 | C=CC(=O)NC(C)(C)CC(C)=O | inactive | –
17 | CCCCOP(=O)(CCCC)OCCCC | inactive | –
18 | Clc1cccc(Cl)c1 | inactive | –
19 | O=C(CCl)NCO | inactive | –
20 | O=[N+]([O-])c1ccc(Nc2ccccc2)cc1 | inactive | –

Row | SMILES | outcome | AC50
21 | Cc1cc(-c2cc(C)c(N)c(C)c2)cc(C)c1N | inactive | –
22 | O=C(NC(=O)c1c(F)cccc1F)Nc1ccc(Cl)cc1 | inactive | –
23 | O=C1c2ccccc2C(=O)C1C(=O)C(c1ccccc1)c1ccc(Cl)cc1 (stereo not given) | – | 7.69 µM (active)
24 | C=CCOC(F)(C(F)(F)F)C(F)(F)F | inactive | –
25 | CC(=O)C(F)(F)C(F)(F)F | inactive | –
26 | Brc1ccc(Br)cc1 | inactive | –
27 | O=CCCl | inactive | –
28 | O=C(O)COc1ccc(Cl)cc1 | inactive | –
29 | OC(Cc1ccccc1Cl)(Cn1cncn1)C1(Cl)CC1 (stereo not given) | inactive | –
30 | ClCc1ccccc1CCl | inactive | –
31 | CCCCOC(=O)COC(=O)c1ccccc1C(=O)OCCCC | inactive | –
32 | Nc1ccc(-c2ccccc2)cc1 | inactive | –
33 | Cl[C@H]1OCCO[C@@H]1Cl | inactive | –
34 | CC(C)C(C)(N)C#N (stereo not given) | inactive | –
35 | O=c1nc(O)n(Cl)c(=O)n1Cl | inactive | –
36 | Cc1ccccc1OP(=O)(Oc1ccccc1C)Oc1ccccc1C | inactive | –
37 | O=C(O)c1cc(I)cc(I)c1I | inactive | –
38 | CCC[CH2][Sn]([CH2]CCC)([CH2]CCC)[CH2]CCC | inactive | –
39 | BrCCCCBr | inactive | –
40 | CC(O)(CS(=O)(=O)c1ccc(F)cc1)C(=O)Nc1ccc(C#N)c(C(F)(F)F)c1 (stereo not given) | inactive | –

From PubChem BioAssay (EPA / NIEHS)
